A selection: hits, their analogues and other compounds. The true share with any hit is near 18%.
RORgamma inh: blocks mouse ROR gamma transcriptional activity. P51450. Drosophila S2 Gal4-RORgamma UAS-luciferase reporter, 20 h. Potency, µM (doses to about 53.6 µM), for the others: top-dose activity change, negative = inhibition, usual class: inhibitors. 310,000 tested, 5.4% active. AID 2551; further: potency means the concentration at half of the fitted maximal effect; nearly all actives have a fitted effect of over 60% in size
Target sequence (P51450 whole entry, looked up, the tested form may be a part): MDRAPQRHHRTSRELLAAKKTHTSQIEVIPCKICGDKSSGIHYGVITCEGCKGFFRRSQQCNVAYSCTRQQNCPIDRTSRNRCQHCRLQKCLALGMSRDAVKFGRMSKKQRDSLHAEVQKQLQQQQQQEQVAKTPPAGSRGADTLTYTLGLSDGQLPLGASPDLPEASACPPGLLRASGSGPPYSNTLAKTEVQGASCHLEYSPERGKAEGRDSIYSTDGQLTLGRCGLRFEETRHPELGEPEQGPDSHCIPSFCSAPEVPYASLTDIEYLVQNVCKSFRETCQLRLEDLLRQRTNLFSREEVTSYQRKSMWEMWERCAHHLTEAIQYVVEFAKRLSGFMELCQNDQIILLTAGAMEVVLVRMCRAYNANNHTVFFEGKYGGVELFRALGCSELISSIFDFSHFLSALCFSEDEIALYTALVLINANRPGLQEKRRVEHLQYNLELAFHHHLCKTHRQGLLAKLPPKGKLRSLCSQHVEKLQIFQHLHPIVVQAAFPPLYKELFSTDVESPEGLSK
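Drosophila S2 cells stably expressing Gal4-DBD/mouse RORγ fusion under metallothionein promoter plus UAS-luciferase; compound 1 h, then 700 uM CuSO4 induction for 20 h at ambient temperature; inhibition read as reduced luminescence.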
TDP1 cell noCPT: qHTS for Inhibitors of human tyrosyl-DNA phosphodiesterase 1 (TDP1): qHTS in cells in absence of CPT; 420,000 tested, 15% active; Potency, µM (series often up to 46.2 µM), for the others: top-dose activity change, negative = growth inhibition, usual class: inhibitors; DT40 Tdp1-/- hTDP1 cells, no CPT, ATP luminescence, 48 h; further: potency means the concentration at half of the fitted maximal effect; nearly all actives have a fitted effect of over 55% in size
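Compound effects on proliferation are scored in DT40 Tdp1-/-;hTDP1 cells in the absence of CPT. ATP levels (CellTiter-Glo luminescence) are recorded after a ≥48 hr, 37 °C incubation.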
VP16 counter: inhibits Gal4-VP16 luciferase reporter, ROR gamma counter-screen; Drosophila S2 Gal4-VP16 UAS-luciferase, luminescence, 20 h; Potency, µM (series often up to 53.6 µM), for inactives: at the top dose activity, negative = inhibition, most hits filed as inhibitors; 310,000 tested, 3.5% active; AID 2546;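 further: Gal4-VP16 expression switched on by copper sulfate through the metallothionein promoter; potency means the concentration at half of the fitted maximal effect; nearly all actives have a fitted effect of over 50% in size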
TDP1 cell CPT: growth inhibition of DT40 Tdp1-/-;hTDP1 cells with camptothecin (screen for TDP1 inhibitors); 420,000 tested, 12% active; chicken DT40 Tdp1-/-;hTDP1 cells + 20 nM CPT, ATP luminescence, 48 h; AID 686979; Potency, µM (highest dose often 46.2 µM), without a hit: at the top dose activity change, negative = growth inhibition, hits mostly inhibitors; further: potency means the concentration at half of the fitted maximal effect; nearly all actives have a fitted effect of over 55% in size
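Chicken DT40 Tdp1-/- cells complemented with human TDP1, 400 cells/well, exposed to compounds plus 20 nM camptothecin for at least 48 h at 37 C; viability read as ATP content by CellTiter-Glo luminescence.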
LDHA block: blocks human lactate dehydrogenase A; P00338; purified LDHA, NADH/diaphorase-resazurin fluorescence; active compounds read low; activity change, % (values are at about 110 or 230 µM); 480,000 tested, 0.15% active; in the data active means activity change below about -30%; inconclusive means mostly about -25% to -30%;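 further: plate controls were DMSO wells for no effect and wells without enzyme for full effect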
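LDH5 2 nM; NADH 0.06 mM, pyruvate 0.2 mM; 200 mM Tris pH 7.4, EDTA, Tween-20; 5 min RT. Detection: diaphorase 0.133 mg/mL + resazurin 37 µM, fluorescence ex540/em590 at 0 and 20 min; normalized to enzyme-free and DMSO wells.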
IL-1B inflam inh: inflammasome signaling inhibition, IL-1 beta readout | THP-1 LPS/ATP IL-1B secretion, AlphaLISA, 16 h; active compounds read low | activity change, % at 57.5 µM | 360,000 tested, 4.7% active; in the data active means activity change below about -50%; inconclusive means mostly about -30% to -49%
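Secreted IL-1B measured by AlphaLISA bead assay after 16 h compound exposure of THP-1 cells; compounds (final up to 57.5 uM) added 1 h before LPS (250 ng/mL) and ATP (1.25 mM) stimulation; lower signal means less secretion.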
* = called active by the depositor; ? = inconclusive; / = not tested or not shown; ! = not active in a repeat; [ ] = another dose, or the depositor's remark. Unless noted, the call rests on the fitted dose curve; in most records, active means well fitted curve in the direction sought with a large enough effect; inconclusive means small, poorly fitted or top-dose-only effect, or another doubt; inactive means no such curve, though single readings can be large; an effect the other way counts as inactive or inconclusive. Unless noted, on the % scale 0 is the no-effect control and ±100 the full control effect.

SMILES | RORgamma inh | TDP1 cell noCPT | VP16 counter | TDP1 cell CPT | LDHA block | IL-1B inflam inh
C/C(Cn1nnc([N+](=O)[O-])n1)=N\NC(=O)c1ccccc1Cl | ? | ? | ? | 23µM* | 32 | 63
OC(c1ccc(F)cc1)c1nc(-c2csc3ccccc23)cs1 (stereo unspecified) | / | 26µM* | / | 18µM* | -6 | -19
CC(C)c1ccc(-c2nc3cc(N)ccc3o2)cc1 | / | / | / | / | 1 | /
Oc1cccc(C(O)CNCc2ccc(-c3ccccc3)cc2)c1 (stereo unspecified) | -17% | ? | -6% | 18µM* | -3 | -51*
CCOc1ccc(NC(=O)c2cnccn2)cc1 | ? | ? | ? | -9% | 5 | -11
O=C(C1COc2ccccc2O1)N1CCN(c2nc3ccc([N+](=O)[O-])cc3s2)CC1 (stereo unspecified) | / | 23µM* | / | ? | -4 | -7
CN1CCN(c2ccc(NC(=O)c3sc4ccccc4c3Cl)cc2)CC1 | -25% | 13µM* | -5% | 12µM* | -4 | ?
CC1CN(S(=O)(=O)c2cccc(C(=O)OCCOc3ccccc3)c2)CC(C)O1 (stereo unspecified) | / | ? | / | 21µM* | 0 | -4
Cc1ccc(S(=O)(=O)NCCNC(=O)c2ccccc2)cc1 | 4% | -7% | 1% | -5% | -10 | 5
O=C(COC(=O)c1ccc(Cl)c(S(=O)(=O)N2CCCCCC2)c1)NCc1ccccc1 | / | ? | / | 23µM* | -1 | 35
Cc1ccc(-c2csc(C(C)(O)c3ccc(F)c(F)c3)n2)cc1C (stereo unspecified) | / | -26% | / | ? | 1 | 5
CCOC(=O)Cc1nnc(SC(C)C(=O)Nc2cc(Cl)ccc2C)n1C (stereo unspecified) | / | / | / | / | 29 | /
O=C(COc1ccc(F)cc1)Nc1ccc2nc(SCC(=O)N3CCCC3)sc2c1 | / | 23µM* | / | 12µM* | -6 | /
Cc1ccc(NC(=S)NCc2ccccc2)c(Br)c1 | / | / | / | / | 6 | /
COc1ccc(N2CCN(C(=O)c3nn(C)c4c3CS(=O)(=O)c3ccccc3-4)CC2)cc1 | 40% | ? | -2% | 23µM*! | -5 | 18
COc1ccc(-c2ccc3c(c2)S(=O)(=O)c2cccc(C(=O)N4CCN(c5ccccn5)CC4)c2C3=O)cc1OC | / | 15µM* | / | 18µM* | 6 | 10
Cn1nc(C(=O)Nc2nc(-c3ccc(F)cc3)cs2)c2ccccc2c1=O | / | / | / | / | 9 | /
Cc1ccc(CN(C)C(=O)NCc2ccc(S(=O)(=O)N3CCCCC3)cc2)cc1 | / | / | / | / | 4 | /
COc1cc2c(cc1OC)[C@@H]1Cc3ccc(OC)c(OC)c3CN1CC2 | 15% | ? | -11% | 3% | 0 | 30
CC(=O)c1c(N2CCCCC2)nc(=S)n(Cc2ccccc2)c1C | 11µM* | ? | -25% | 26µM* | -8 | -18
CCc1cc(Cn2nc(-c3ccccc3)cc2C(=O)NCc2cccs2)on1 | / | ? | / | 16µM* | -8 | -73*
Cc1cccc(N2CCN(C(=O)c3ccc(Cl)c(S(=O)(=O)NCc4ccco4)c3)CC2)c1C | ? | ? | 7% | ? | -14 | 13
Cc1ccc(NC(=O)CSc2ccccc2)cc1S(=O)(=O)N1CCCCC1 | / | ? | / | 15µM* | -1 | -26
CCOc1nc2ccccc2nc1C(C#N)C(=O)NCc1ccccc1 (stereo unspecified) | / | / | / | / | -10 | /
COc1ccc(-c2ccc(N3C(c4ccsc4)=Cc4ccc(F)cc4C3c3c[nH]c4ccccc34)cc2)cc1 (stereo unspecified) | / | 18µM* | / | ? | 0 | 32
Cc1oc2ncnc(N3CCOCC3)c2c1C(=O)Nc1ccc(Br)cc1F | / | -14% | / | 9% | -5 | /
CCn1c(=O)cc(SCC(=O)Nc2ccc(Cl)cc2)c2ccccc21 | 19% | -17% | -9% | 20% | -10 | -4

Assay outcomes (PubChem BioAssay)
